PubChem BioAssay AID588856 (National Center for Advancing Translational Sciences (NCATS), 2011)
About 3,100 (0.76%) of roughly 410,000 compounds were called active. Calls come from the whole dose curve; as a rule, active = well fitted cell-killing curve with a large enough effect; inactive = no such curve, though single readings can be large or run the other way. What follows is part of a selection rich in actives, with near analogues and random picks from the rest. Where a call stands in place of a potency, no number is given.

Experiment: qHTS for Inhibitors of TGF-b: Cytotox Counterscreen
Conditions: HepG2 CAGA-GFP viability, ATP luminescence, 18 h; series mostly up to 46.1 µM
Outline: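 HepG2 CAGA-GFP cells (1000/well, DMEM with 1% FBS) received compound, then TGF-beta at 500 pg/mL final, and were incubated 18 hours at 37 degrees C. Viability was read by CellTiter-Glo luminescence. Media-only wells were set as complete cell-killing and DMSO as no toxicity.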
Potency is the fitted concentration of half-maximal effect.

Structure (SMILES) | Potency
Cc1cccc(N2CCN(C(=O)c3cc4c(=O)[nH]c5ccccc5c4n3C)CC2)c1C | inactive
Cc1cccc(N2CCN(C(=O)c3ccc(Nc4nc5ccccc5n5nnnc45)cc3)CC2)c1C | inactive
C=C1CCN(C(CC(C)C)C(=O)NCc2cc(OC)c(OC)c(OC)c2)S(=O)(=O)c2ccccc21 (stereo unspecified) | inactive
Cc1csc(NCC(=O)c2c[nH]c3ccccc23)n1 | inactive
CN1CCN(/[N+]([O-])=N/Oc2ccc([N+](=O)[O-])cc2[N+](=O)[O-])CC1 | inactive
Cc1oc(-c2ccccc2F)nc1CN1CCC(C(=O)NCCc2ccc(Cl)cc2)CC1 | inactive
OC(CBr)CN1CCCCC1 (stereo unspecified) | inactive
COc1cccc(Cn2c(CNS(=O)(=O)c3ccc(Cl)s3)nc3cccnc32)c1 | inactive
CCN(CC)CCNC(=O)Cn1ncc2c3ccccc3n(Cc3ccccc3C)c2c1=O | 15.8 µM (active)
CCN(CC)CCOc1ccc2c(c1)C(=NNC(=O)c1ccccn1)c1cc(OCCN(CC)CC)ccc1-2 | 15.8 µM (active)
Cc1ccsc1/C=N/NC(=O)Cc1cc(=O)[nH][nH]1 | inactive
C=C1CCN(Cc2ccc(OC)cc2)S(=O)(=O)c2ccccc21 | inactive
O=C1C=CC(=O)N1c1ccc(N2CCCCC2)cc1 | 17.8 µM (active)
COc1ccc(Cn2c(=O)sc3ccccc32)cc1OC | inactive
O=C(NCCCN1CCN(c2ccc(F)cc2)CC1)Nc1ccc([N+](=O)[O-])cc1 | inactive
CCN1/C(=C\c2ccc3ccccc3[n+]2CC)Sc2cc(C)ccc21 | 11.2 µM (active)
CC(C)(C)C1CCC(NC(=O)c2cnn3c2NC(=C2CC2)C=C3C(F)F)CC1 (stereo unspecified) | inactive
Cc1cc(C)cc(NS(=O)(=O)c2ccc(Oc3ncc(C(F)(F)F)cc3Cl)cc2)c1 | 12.6 µM (active)
COc1cccc(CNC(=O)c2ccc3c(c2)N(Cc2ccc(C(F)(F)F)cc2)C(=O)c2ccccc2S3)c1OC | inactive
CCCn1c(NCc2ccccc2F)nc2ccccc21 | inactive
Cc1cccc(N2CCN(C(=O)c3ccc4c(c3)CCN4S(=O)(=O)c3ccccc3)CC2)c1C | inactive
O=C(CC(NCc1cccnc1)C(=O)O)Nc1ccc(O)cc1 (stereo unspecified) | inactive
O=C1COc2ccc(-c3csc(-c4ccc(Cl)cc4)n3)cc2N1 | inactive
CN(NC(=O)c1ccccc1F)c1nc(C(F)(F)F)nc2ccccc12 | inactive
CCc1ccc(CNC(=O)c2cc3cc4ccc(OC)cc4nc3o2)cc1 | inactive
Cc1c(Cl)cccc1NC(=O)Cn1cc(C(=O)c2cccs2)c2ccccc21 | inactive
